Shown are actives, neighbours in structure and some others; about 19% of the full set was active somewhere.
Pf growth 48h: P. falciparum growth inhibition at 48 hours (one generation). P. falciparum luciferase growth in erythrocytes, 48 h. Potency, µM (series often up to 28.7 µM), actives largely listed as inhibitors. hit rate 5.9% among 310,000
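Growth was read as firefly luciferase luminescence after a 48 h, 37 C, 5% CO2 exposure of compounds to reporter-bearing P. falciparum cultures (0.1% parasitemia, 2% hematocrit final) in Albumax-supplemented RPMI 1640.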
MARV entry inh: inhibitors of Marburg virus binding or cell entry; hit rate 1.8% among 300,000; Marburg virus pseudotyped entry inhibition, cell reporter; AID 540276; Potency, µM (highest dose often 37.8 µM), most hits filed as inhibitors; calls by dose curve; tested in HEK293 cells
Cycloheximide cs: counter-screen hit for Shiga toxin inhibitors, cycloheximide. cell reporter, cycloheximide protein synthesis inhibition counterscreen. max response, %. hit rate 12% among 300,000; in the data active means max response mostly above about 13%, no sharp cut-off; inactive means mostly below about 14%; further: read at 38.3 µM for the half of the compounds with a filed dose
Shiga inhibitor: Shiga toxin inhibition; Vero cells, Shiga toxin protein synthesis inhibition reporter; inhibition, % at 38.7 µM; hit rate 9.2% among 290,000; AID 2315; in the data active means inhibition mostly above about 28%, no sharp cut-off; inactive means mostly below about 43%
Pf growth 96h: inhibits malaria parasite growth, 96 h; P. falciparum luciferase reporter growth, 96 h; Potency, µM (top dose mostly 28.7 µM), actives largely listed as inhibitors; hit rate 6.9% among 320,000
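Two-generation exposure (96 h) targets delayed-death phenotype. Reporter parasites carrying integrated firefly luciferase, in red cells at 2% hematocrit and 0.05% parasitemia final, kept at 37 C, 5% CO2; luminescence loss indicates inhibition.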
LASV entry inh: inhibitors of Lassa virus binding or cell entry | AID 540256 | Potency, µM (titrated, usually from 37.9 µM), most hits filed as inhibitors | hit rate 1.2% among 300,000 | Lassa virus pseudotype entry inhibition, cell reporter; calls by dose curve; tested in HEK293 cells; further: nearly all actives have a fitted effect of over 50% in size
A number is an active result; – = inactive; ? = inconclusive; · = not tested or not shown; + = active, no number; ! = not active in a repeat; [ ] = remark or other dose. Unless noted, the call rests on the fitted dose curve; in most records, active means well fitted inhibition curve with a large enough effect; inconclusive means small, poorly fitted or top-dose-only effect, or another doubt; inactive means no such curve, though single readings can be large or run the other way.

SMILES	Pf growth 48h	MARV entry inh	Cycloheximide cs	Shiga inhibitor	Pf growth 96h	LASV entry inh
CCn1nc(C)c(CNC(=O)CCc2nnc(-c3ccc(C(C)=O)s3)o2)c1C	–	–	–	–	–	–
CC(=O)N1CCc2cc(S(=O)(=O)NCCC(=O)Nc3cc(C)cc(C)c3)ccc21	?	?	–	–	5.2µM	–
CCC(CC)NC(=O)c1ccc(Cl)cc1	–	?	–	–	?	–
COc1ccc(-n2c(COc3cccc4ccccc34)nnc2SCC(=O)NCc2ccco2)cc1	2.9µM	?	25	–	–	?
CCC(C)NC(=O)C1CC(c2ccc(OC)cc2)=NO1 (configuration not stated)	–	–	–	–	·	–
CCc1ccc(/C=N/n2c(C)cc(C)c(C#N)c2=O)cc1	9.3µM	–	–	–	1.7µM	–
CCn1cc(/C=C(\NC(=O)c2ccc(C)cc2)C(=O)NCCCN2CCOCC2)c2ccccc21	?	·	–	–	?	·
CC(OC(=O)c1ccc(O)cc1)C(=O)Nc1ccc(Oc2ccccc2)cc1 (configuration not stated)	·	–	·	·	·	–
COc1ccc(-c2cc(OC(=O)c3ccccc3)c3c(C)oc(C)c3c(=O)c2)cc1OC	·	–	·	·	·	–
Cc1nc2ccc(-c3ccccc3)cc2o1	–	–	53	–	–	–
Cc1ccc(Cl)cc1N1CCN(C(=O)CN(C2CCCCC2)S(C)(=O)=O)CC1	?	?	–	–	10µM	–
COc1cc(NC(=O)C/C(C)=N/NC(=O)c2cccs2)c(OC)cc1Cl	–	?	25	67	–	?
O=C(Nc1cccc(Cl)c1)N1CCc2ccccc2C1	–	?	34	35	?	–
NC(=O)N/N=C/c1c(Sc2nnnn2-c2ccccc2)nc2ccccn2c1=O	4.7µM	·	–	–	?	·
O=C1[C@H]2[C@@H](c3ccc(F)cc3)N3C(=O)N(c4ccccc4)C(=O)[C@@]3(Cc3ccc(Cl)cc3)[C@H]2C(=O)N1C1CCCCC1	?	·	–	–	?	·
COCCCn1c(C(=O)NC2CCCCC2C)cc2c(=O)n3cccc(C)c3nc21 (configuration not stated)	?	·	–	–	?	·
CCCOC(=O)Nc1nc(-c2ccc(C)cc2)c(C)s1	–	–	27	65	–	11µM
COc1ccc(CC(NC(C)=O)C(=O)NC2CCN(C(=O)C3CCCCC3)CC2)cc1OC (configuration not stated)	–	–	–	–	–	–
COC(=O)c1sc(SC)c(S(=O)(=O)C(C)C)c1N/N=C(\C#N)C(=O)c1ccccc1	–	–	–	–	–	–
COc1ccc(-c2nc3ccc(C(=O)NCCCN4CCOCC4)cc3nc2-c2ccc(OC)cc2)cc1	?	·	–	–	?	·
Clc1ccc(-c2ccc(CNCCSc3nnnn3-c3ccccc3)o2)cc1	·	–	·	·	·	–
Cc1cccc(NC(=S)N(Cc2cccs2)Cc2cc3cc(C)cc(C)c3[nH]c2=O)c1	–	?	–	–	?	?
O=C(NCCC1=CCCCC1)C1CCC(CNc2c(N3CCCCC3)c(=O)c2=O)CC1 (configuration not stated)	9.3µM	?	–	–	?	–
Cc1ccccc1NC(=O)OCCN1CCN(Cc2ccccc2)CCC1=O	–	–	–	–	–	–
Cc1ccc(OCCn2cccc2/C=C2/C(=O)NC(=O)N(Cc3ccco3)C2=O)cc1	–	–	22	37	?	–
SMILES	Pf growth 48h	MARV entry inh	Cycloheximide cs	Shiga inhibitor	Pf growth 96h	LASV entry inh
CCCCNC(=O)c1ccc2nc(-c3ccco3)c(-c3ccco3)nc2c1	–	–	–	–	–	–
CCOc1ccc(CCNC(=O)COC(=O)c2cc(OC)c(OC)cc2[N+](=O)[O-])cc1OCC	14.7µM	–	·	·	?	–
O=[N+]([O-])c1cnc(Nc2ccc(Cl)cn2)c([N+](=O)[O-])c1	–	?	–	–	–	–
CCOC(=O)Nc1ccc2c(c1)N(C(=O)OCCN(C)C)c1ccccc1CC2	–	?	–	–	1.5µM!	–
O=c1c2sc3ccccc3c2n(Cc2cccc(C(F)(F)F)c2)c(=O)n1Cc1ccccc1	·	–	·	·	·	–
CC(=O)OCCCN1C(=O)c2cccc3cc(Br)cc(c23)C1=O	–	·	–	–	–	·
C=CCC(NCc1ccco1)c1ccc(OC)cc1OC (configuration not stated)	–	–	–	–	10µM	·
CCOC(=O)C(Sc1ncnc2c1sc1nc(N3CCOCC3)c3c(c12)CCCC3)c1ccccc1 (configuration not stated)	1.65µM	·	–	–	?	·
COc1cc(NC(=O)C2CCCN(S(=O)(=O)c3cccc4nsnc34)C2)cc(OC)c1 (configuration not stated)	?	?	–	–	–	?
CC1=C(C#N)C(C(F)(F)F)(C(F)(F)F)N=C(c2ccco2)N1	–	?	–	–	8.3µM	–
CCCCNC(=O)[C@H](Cc1c[nH]c2ccccc12)NC(=O)c1ccccc1Cl	?	–	–	–	?	–
FC(F)Oc1ccc(C2N=C(c3ccccc3)NO2)cc1 (configuration not stated)	–	?	45.4	78.6	–	?
CCOC(=O)Cc1c(C)nc2c(-c3cccc(Br)c3)cnn2c1C	–	–	–	–	?	?
